Compound activity deposited in PubChem by National Center for Advancing Translational Sciences (NCATS).
The list is not random: actives were taken first. Their share in the collection is about 19%.
HT1080 IDH1KD tx – HT-1080 IDH1 knockdown cell toxicity (counter line). HT-1080 IDH1 knockdown viability, ATP luminescence, 48 h. Potency, µM (titrated, usually from 46.1 µM), inactives show at the top dose activity, negative = toxicity, hits mostly cytotoxic. 360,000 tested, 2% active. AID 686971;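 note: potency is the fitted concentration of half-maximal effect; 0% = DMSO wells and -100% = cell-free medium wells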
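In this qHTS, HT-1080 cells depleted of IDH1 are exposed for 48 h at 37 °C to compound titrations. Toxicity is scored from CellTiter-Glo luminescence, with DMSO as full viability and medium alone as none.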
TDP1 cell CPT – DT40-hTDP1 cell growth loss with CPT; Potency, µM (top dose mostly 46.2 µM), without a hit: at the top dose activity change, negative = growth inhibition, hits mostly inhibitors; 420,000 tested, 12% active; AID 686979; chicken DT40 Tdp1-/-;hTDP1 cells + 20 nM CPT, ATP luminescence, 48 h; note: potency is the fitted concentration of half-maximal effect; nearly all actives have a fitted effect of over 55% in size
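Chicken DT40 Tdp1-/- cells stably complemented with human TDP1 were seeded at 400 cells/well in medium containing 20 nM camptothecin, exposed to pin-transferred compounds, and grown at 37 °C for at least 48 hr. Viability was read as ATP luminescence.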
TDP1 cell noCPT – qHTS for Inhibitors of human tyrosyl-DNA phosphodiesterase 1 (TDP1): qHTS in cells in absence of CPT | Potency, µM (titrated, usually from 46.2 µM), for the others: top-dose activity change, negative = growth inhibition, most hits filed as inhibitors | 420,000 tested, 15% active | DT40 Tdp1-/- hTDP1 cells, no CPT, ATP luminescence, 48 h; note: potency is the fitted concentration of half-maximal effect; nearly all actives have a fitted effect of over 55% in size
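Chicken DT40 Tdp1-/- cells stably complemented with human TDP1 were seeded at 400 cells/well with DMSO in place of 20 nM camptothecin. After compound pinning, cells grew at least 48 hr at 37 °C; viability read by CellTiter-Glo luminescence.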
HT1080NT lethal – kills 2HG-producing HT-1080-NT fibrosarcoma cells. HT-1080-NT fibrosarcoma viability, CellTiter-Glo ATP luminescence, 48 h. Potency, µM (titrated, usually from 46.1 µM), inactives show at the top dose activity, negative = less viability, usual class: cytotoxic. 360,000 tested, 1.6% active;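 note: NT is the 2HG producing partner of a matched IDH1 knockdown line; potency is the fitted concentration of half-maximal effect; 0% = DMSO-treated cells and -100% = media-only wells without cells; nearly all actives have a fitted effect of over 55% in size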
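Fibrosarcoma NT cells, 750 per well in 5% FBS RPMI, were exposed to compound for 48 hours. Viability: CellTiter-Glo luminescence.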
IL1B secr inh – blocks inflammasome-driven IL-1 beta release | THP-1 LPS/ATP IL-1B secretion, AlphaLISA, 16 h; stronger effect = lower value | activity change, % at 57.5 µM | 360,000 tested, 4.7% active | AID 743279; in the data active = activity change below about -50%; inconclusive = mostly about -30% to -49%
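THP-1 cells pretreated 1 hr with compounds (up to 57.5 uM final), then stimulated with LPS (250 ng/mL final) plus ATP (1.25 mM final); secreted IL-1B measured by AlphaLISA after 16 hr, decreased signal indicating inhibition.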
The depositor's hits bear a star; ? = inconclusive; . = no result shown. Unless noted, calls come from the whole dose curve; as a rule, active = well fitted curve in the direction sought with a large enough effect; inconclusive = small, poorly fitted or top-dose-only effect, or another doubt; inactive = no such curve, though single readings can be large; an effect the other way counts as inactive or inconclusive. Unless noted, % is set by controls: 0 for no effect and ±100 for the full control effect.

SMILES	HT1080 IDH1KD tx	TDP1 cell CPT	TDP1 cell noCPT	HT1080NT lethal	IL1B secr inh
Cc1ccc(C)c(NC(=O)CSc2nnc(C)n3c2cc2occc23)c1	.	-8%	?	.	.
Cn1c(=O)c2c(SCc3cccnc3)nc(CC(C)(C)C)nc2n(C)c1=O	-18%	15µM*	18µM*	-19%	17
CCCCCNC(=O)C(C#N)c1nc2ccccc2nc1N1CCCC1 (centres undefined)	-4%	-4%	?	2%	19
COC(=O)[C@@]1(C)CCC[C@@]2(C)c3ccc(O)c(C(C)C)c3CCC21 (some centres undefined)	.	16µM*	10µM*	.	.
CCOC(=O)CN1N=C(c2ccc(Cl)s2)CSC1=O	0%	-69%	-87%	-1%	-13
CCCCCCCCCCCCCCCCOP(=O)([O-])OCC[N+](C)(C)C	.	-8%	11%	.	.
COCCN1C(=O)CSCC1(C)C(=O)NCc1ccccc1 (centres undefined)	0%	23%	5%	45%	42
COc1ccccc1N1CCN(C(=O)c2oc3ccc(Br)cc3c2C)CC1	?	2.9µM*	7.3µM*	?	23
CCc1cccc(NC(=O)c2cc3c(=O)[nH]c4ccccc4c3n2C)c1	.	?	18µM*	.	.
CCC(C)(C)C(=O)Nc1ncc(S(=O)(=O)c2ccc([N+](=O)[O-])cc2)s1	-27%	?	?	-16%	58
Cc1ccc(CC2(OCCN(C)C)CCC(C(C)(C)C)CC2)cc1 (centres undefined)	-2%	18µM*	15µM*	-6%	-99*
O=C(NCC1CCN(C(=O)c2c(F)c(F)c(F)c(F)c2F)CC1)c1c(F)c(F)c(F)c(F)c1F	1%	?	?	0%	0
O=C(NC1CCN(C(=O)NCc2ccccc2)CC1)c1ccccc1	10%	-1%	-16%	9%	11
C[n+]1cnc(-c2ccccc2)cc1-c1ccccc1	-1%	14%	-1%	2%	7
O=C(N/N=C/c1cccc(OC(=O)N2CCOCC2)c1)c1cccs1	-8%	-22%	?	-9%	22
CN(C)c1ccc(/C=C/c2ccnc3ccc(I)cc23)cc1	.	3.2µM*	4µM*	.	.
COc1ccccc1C(=O)Nc1c(C(=O)N2CCN(c3ccccc3F)CC2)oc2ccccc12	.	16µM*	16µM*	.	.
N=c1n(N)c2ccccc2n1CC(=O)c1ccc(Br)cc1	?	23µM*	21µM*	?	-94*
NC(=O)c1sc2nc(-c3ccco3)ccc2c1N	13%	-19%	-26%	10%	-68*
C=CCn1nc(-c2ccccc2)c(N2CCCCC2)cc1=O	-6%	?	?	-2%	4
COc1ccc(CC(=O)N2CCN(c3cccc(Cl)c3)CC2)cc1OC	-3%	?	10µM*	-9%	29
COCC(=O)Nc1cc(C(=O)N2CCc3sccc3C2)c2c(c1)nc(-c1ccncc1)n2C	.	3%	-1%	.	.
CCCCOC(=O)c1ccc(Nc2nc3ccc(C(=O)c4ccccc4)cc3n3cnnc23)cc1	.	21µM*	16µM*	.	.
Cc1oc(-c2ccc(Cl)cc2)nc1CS(=O)CC(=O)N1CCN(c2cccc(C(F)(F)F)c2)CC1 (centres undefined)	.	15µM*	21µM*	.	.
COc1ccc2c(C(=O)CCl)c[nH]c2c1	?	2.6µM*	3.3µM*	?	-15
SMILES	HT1080 IDH1KD tx	TDP1 cell CPT	TDP1 cell noCPT	HT1080NT lethal	IL1B secr inh
CCc1ccccc1N(C(C)=O)c1nc(CCl)cs1	13%	15µM*	23µM*	4%	-15
COc1ccc(CN2CCC(C(=O)NC(C)c3cccc4ccccc34)CC2)cc1 (centres undefined)	-14%	?	?	-16%	-21
Cc1ccc(C(NC(=O)C2CCN(CCOc3ccc(Cl)cc3)CC2)c2ccccn2)cc1 (centres undefined)	?	?	?	?	-70*
CCOC(=O)C1=C(C)N(c2ccc(OCC)cc2)C(=O)/C1=C\c1ccco1	?	?	?	0%	-13
COc1ccc(/C=C2\SC(=O)N(CCNC(=O)Cc3coc4cc(C)ccc34)C2=O)cc1OC	-25%	?	?	-18%	-3
CS(=O)(=O)N1CCN(C/C=C/c2ccccc2)CC1	-2%	-25%	?	-3%	-15
O=C(Nc1nnc(-c2ccco2)o1)c1ccc(N2C(=O)CCC2=O)cc1	?	3%	-3%	?	3
CC(=O)NC(CC(=O)NCc1ccncc1)c1ccccc1 (centres undefined)	18%	35%	21%	12%	-3
O=C(CSCc1ccc(F)cc1)Nc1ccccc1C(=O)N1CCOCC1	12%	1%	-13%	11%	-16
O=C(Nc1nccs1)c1nc[nH]c1C(=O)NCc1ccccc1	0.82µM*	12%	0%	?	-14
CCOC(=O)N1CCN(c2nc3ccccc3nc2C(C#N)C(=O)NCCc2ccccc2)CC1 (centres undefined)	14%	16µM*	21µM*	15%	-2
CCCN(CCC)CCNC(=O)c1cc2c(=O)n(CC)c3ccccc3c2s1	1%	-22%	?	-1%	-8
CN1CC(COCc2ccccc2)Oc2ccccc2S1(=O)=O (centres undefined)	2%	?	-23%	-2%	20
Cc1ccc2[nH]c3ccccc3c(=O)c2c1	-22%	12µM*	12µM*	-11%	-16
O=C(C1CCC(CNS(=O)(=O)c2cccs2)CC1)N1CCN(c2ccc(Cl)cc2)CC1 (centres undefined)	0%	6.5µM*	4.1µM*	?	-15
CSc1cccc(NC(=O)CN(c2cccc(C)c2)S(C)(=O)=O)c1	-2%	18µM*	?	-3%	-16
O=C(Cn1sc2ccccc2c1=O)Nc1ccc(Br)cc1	?	2.3µM*	2.3µM*	?	-98*
